In PubChem BioAssay (EPA / NIEHS):
Records with an inconclusive call do not appear. Calls of active or inactive are those of the source. How the source made its calls: active means hit-call score of the fitted dose curve at least 0.9, where 1 is the maximum; inconclusive means response in the unintended direction; inactive means score below 0.9.

Legend:
[1] = target: human Dual Specificity Protein Phosphatase 3 (DUSP3), DUSP3 (gene 1845) (UniProt P51452); test: NVS_ENZ_hDUSP3: NovaScreen (NVS) Enzymatic Assay for human Dual Specificity Protein Phosphatase 3 (DUSP3) (AID 2283152);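 further: phosphatase activity of recombinant human DUSP3 on a fluorogenic substrate without cells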
How it was run: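 Cell-free fluorescence-intensity enzyme activity assay with recombinant protein and substrate; loss of signal fitted relative to DMSO baseline. Primary screen in duplicate at 25 uM, actives then run in concentration series; measured 0 h after dosing.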

[2] = target: human Ephrin type-A Receptor 1 (EphA1), EPHA1 (gene 2041) (UniProt P21709); test: NVS_ENZ_hEphA1: NovaScreen (NVS) Enzymatic Assay for human Ephrin type-A Receptor 1 (EphA1) (AID 2283158);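 further: activity is signal loss versus DMSO meaning EphA1 kinase inhibition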
human Ephrin type-A Receptor 1 (EphA1), EPHA1 (gene 2041), sequence (P21709 whole entry, looked up): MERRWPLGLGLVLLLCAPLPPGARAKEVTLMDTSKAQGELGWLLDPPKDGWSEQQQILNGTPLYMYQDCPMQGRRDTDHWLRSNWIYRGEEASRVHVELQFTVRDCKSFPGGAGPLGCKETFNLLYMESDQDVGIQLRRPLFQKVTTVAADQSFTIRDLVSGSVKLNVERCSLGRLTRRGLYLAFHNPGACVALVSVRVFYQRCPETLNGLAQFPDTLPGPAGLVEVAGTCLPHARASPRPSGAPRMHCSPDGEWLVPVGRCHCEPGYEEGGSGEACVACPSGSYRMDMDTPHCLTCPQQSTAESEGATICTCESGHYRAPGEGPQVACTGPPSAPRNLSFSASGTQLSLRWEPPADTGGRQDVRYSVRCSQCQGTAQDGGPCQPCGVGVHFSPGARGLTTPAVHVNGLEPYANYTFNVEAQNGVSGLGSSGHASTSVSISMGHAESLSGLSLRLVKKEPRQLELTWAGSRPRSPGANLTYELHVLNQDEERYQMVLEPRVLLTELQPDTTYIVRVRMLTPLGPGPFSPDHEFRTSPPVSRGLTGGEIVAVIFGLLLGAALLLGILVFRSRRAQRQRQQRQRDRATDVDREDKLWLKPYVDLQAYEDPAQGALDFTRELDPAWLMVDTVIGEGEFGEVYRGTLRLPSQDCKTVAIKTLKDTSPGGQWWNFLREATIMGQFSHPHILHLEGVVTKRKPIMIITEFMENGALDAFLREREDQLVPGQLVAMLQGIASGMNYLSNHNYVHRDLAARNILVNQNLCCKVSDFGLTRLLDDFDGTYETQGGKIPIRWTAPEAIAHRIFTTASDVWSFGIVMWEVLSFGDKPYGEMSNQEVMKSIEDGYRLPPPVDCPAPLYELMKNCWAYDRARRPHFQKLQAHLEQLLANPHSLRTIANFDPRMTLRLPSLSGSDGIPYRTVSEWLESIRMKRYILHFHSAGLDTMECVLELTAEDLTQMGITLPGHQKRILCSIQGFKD
How it was run: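 Recombinant kinase, fluorescent substrate, mobility-shift separation, fluorescence read at 1 h. Single-point duplicates at 25 uM; hits (e.g., ≥30% inhibition) run singleton concentration-response, max 50 uM. DMSO = negative control/baseline.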

[3] = target: human Matrix Metalloproteinase-9 (MMP9), MMP9 (gene 4318) (UniProt P14780); test: NVS_ENZ_hMMP9: NovaScreen (NVS) Enzymatic Assay for human Matrix Metalloproteinase-9 (MMP9) (AID 2283190);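 further: cell-free recombinant MMP9 protease activity read by fluorescent substrate signal; active means inhibition seen as loss of fluorescence signal versus DMSO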
human Matrix Metalloproteinase-9 (MMP9), MMP9 (gene 4318), sequence (P14780 whole entry, looked up): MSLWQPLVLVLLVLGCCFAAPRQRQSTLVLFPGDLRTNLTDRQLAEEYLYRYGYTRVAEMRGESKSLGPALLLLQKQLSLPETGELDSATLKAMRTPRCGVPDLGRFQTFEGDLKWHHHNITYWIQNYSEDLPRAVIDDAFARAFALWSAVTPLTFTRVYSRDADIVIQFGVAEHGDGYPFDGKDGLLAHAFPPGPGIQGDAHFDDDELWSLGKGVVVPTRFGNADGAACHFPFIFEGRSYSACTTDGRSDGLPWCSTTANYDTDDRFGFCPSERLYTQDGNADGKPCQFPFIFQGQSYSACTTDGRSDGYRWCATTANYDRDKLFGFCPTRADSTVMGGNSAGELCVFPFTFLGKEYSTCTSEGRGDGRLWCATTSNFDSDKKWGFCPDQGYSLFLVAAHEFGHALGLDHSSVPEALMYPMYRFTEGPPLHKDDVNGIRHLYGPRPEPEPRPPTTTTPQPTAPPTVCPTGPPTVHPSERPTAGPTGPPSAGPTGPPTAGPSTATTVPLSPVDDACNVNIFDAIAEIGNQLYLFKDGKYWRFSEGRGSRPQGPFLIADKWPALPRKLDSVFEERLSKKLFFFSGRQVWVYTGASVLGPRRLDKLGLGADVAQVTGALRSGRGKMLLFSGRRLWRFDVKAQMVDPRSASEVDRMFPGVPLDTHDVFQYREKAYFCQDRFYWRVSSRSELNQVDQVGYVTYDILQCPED
How it was run: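 Cell-free fluorescence-intensity enzyme activity assay using extracted protein, read 1 h after dosing. Loss of signal versus DMSO baseline indicates inhibition; primary screen in duplicate at 25 uM, actives followed up in concentration series.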

[4] = target: human Caspase 5 (CASP5), CASP5 (gene 838) (UniProt P51878); test: NVS_ENZ_hCASP5: NovaScreen (NVS) Enzymatic Assay for human Caspase 5 (CASP5) (AID 2283137)
How it was run: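 Loss of fluorescent signal versus DMSO scored for E. coli-derived human CASP5 cleaving a fluorescent substrate, 2 h post-dosing; compounds first tested at 25 uM in duplicate, hits rerun in concentration series with 50 uM top concentration.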

[5] = target: human Beta-secretase (BACE), BACE1 (gene 23621) (UniProt P56817); test: NVS_ENZ_hBACE: NovaScreen (NVS) Enzymatic Assay for human Beta-secretase (BACE) (AID 2283140);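 further: hits are inhibitors that reduce fluorescent substrate signal versus DMSO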
human Beta-secretase (BACE), BACE1 (gene 23621), sequence (P56817 whole entry, looked up): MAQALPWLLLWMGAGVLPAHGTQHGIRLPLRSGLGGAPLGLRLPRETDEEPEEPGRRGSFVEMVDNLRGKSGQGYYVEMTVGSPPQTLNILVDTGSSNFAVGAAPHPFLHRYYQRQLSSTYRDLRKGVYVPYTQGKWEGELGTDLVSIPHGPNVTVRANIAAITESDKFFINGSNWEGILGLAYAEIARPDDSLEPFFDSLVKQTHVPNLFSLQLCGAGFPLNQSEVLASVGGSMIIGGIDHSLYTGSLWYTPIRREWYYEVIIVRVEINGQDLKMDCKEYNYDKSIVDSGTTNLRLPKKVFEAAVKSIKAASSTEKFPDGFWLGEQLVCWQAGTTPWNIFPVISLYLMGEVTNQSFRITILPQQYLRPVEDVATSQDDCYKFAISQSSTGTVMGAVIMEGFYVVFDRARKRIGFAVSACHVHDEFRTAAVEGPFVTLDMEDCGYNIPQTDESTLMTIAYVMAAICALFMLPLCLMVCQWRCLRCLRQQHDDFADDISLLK
How it was run: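 Enzyme from SF9 cells was incubated 1 hour with compound and fluorogenic substrate, activity read by fluorescence. Single-concentration duplicates at 25 uM preceded concentration-response follow-up; fitting relative to DMSO baseline.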

[6] = target: sheep Cyclooxygenase-1 (Cox1), PTGS1 (gene 443551) (UniProt P05979); test: NVS_ENZ_oCOX1: NovaScreen (NVS) Enzymatic Assay for sheep Cyclooxygenase-1 (Cox1) (AID 2283239);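 further: actives reduce cyclooxygenase activity so potencies are for inhibitors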
How it was run: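 Ovine seminal vesicle extract; absorbance (colorimetric) enzyme read-out at 0.66 h post-dose. Primary: single conc 25 uM, duplicate. Follow-up: concentration series on actives. Activity = signal loss vs DMSO baseline.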

[7] = target: human Esterase Plasma (ES), BCHE (gene 590) (UniProt P06276); test: NVS_ENZ_hES: NovaScreen (NVS) Enzymatic Assay for human Esterase Plasma (ES) (AID 2283157)
How it was run: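 Screening ran at 25 uM in duplicate, followed by singleton concentration series reaching 50 uM for actives. Human plasma protein, colorimetric detection, 0.25 h exposure, DMSO negative control.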

[8] = target: human Phosphodiesterase 10 (PDE10), PDE10A (gene 10846) (UniProt Q9Y233); test: NVS_ENZ_hPDE10: NovaScreen (NVS) Enzymatic Assay for human Phosphodiesterase 10 (PDE10) (AID 2283195)
human Phosphodiesterase 10 (PDE10), PDE10A (gene 10846), sequence (Q9Y233 whole entry, looked up): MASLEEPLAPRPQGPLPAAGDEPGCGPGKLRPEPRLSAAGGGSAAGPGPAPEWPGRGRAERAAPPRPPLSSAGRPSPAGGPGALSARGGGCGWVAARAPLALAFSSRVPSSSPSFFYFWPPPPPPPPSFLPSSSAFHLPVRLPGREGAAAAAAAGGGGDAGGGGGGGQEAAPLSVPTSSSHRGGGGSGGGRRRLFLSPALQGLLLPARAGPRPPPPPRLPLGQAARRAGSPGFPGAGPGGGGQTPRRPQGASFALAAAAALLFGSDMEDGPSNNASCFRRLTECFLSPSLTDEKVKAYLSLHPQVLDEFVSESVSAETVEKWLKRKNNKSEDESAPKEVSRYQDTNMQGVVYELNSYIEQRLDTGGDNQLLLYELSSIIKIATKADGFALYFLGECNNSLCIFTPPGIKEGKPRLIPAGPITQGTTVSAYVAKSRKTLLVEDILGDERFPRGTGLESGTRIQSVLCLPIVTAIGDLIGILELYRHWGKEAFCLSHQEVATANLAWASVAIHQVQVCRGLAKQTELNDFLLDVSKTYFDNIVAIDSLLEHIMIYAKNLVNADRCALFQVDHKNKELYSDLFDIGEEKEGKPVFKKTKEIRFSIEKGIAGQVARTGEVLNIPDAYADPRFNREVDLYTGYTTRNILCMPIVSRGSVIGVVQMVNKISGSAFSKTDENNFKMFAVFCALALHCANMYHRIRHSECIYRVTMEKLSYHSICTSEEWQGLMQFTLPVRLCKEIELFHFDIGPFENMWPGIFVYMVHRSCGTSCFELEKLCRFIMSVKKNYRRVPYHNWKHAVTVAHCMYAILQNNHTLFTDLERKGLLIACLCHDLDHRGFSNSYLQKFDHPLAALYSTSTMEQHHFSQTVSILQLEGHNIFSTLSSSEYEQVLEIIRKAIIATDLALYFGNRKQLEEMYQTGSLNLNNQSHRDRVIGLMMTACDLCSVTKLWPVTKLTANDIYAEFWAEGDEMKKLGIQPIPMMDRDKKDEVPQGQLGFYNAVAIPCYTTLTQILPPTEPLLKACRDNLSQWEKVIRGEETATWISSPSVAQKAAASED
How it was run: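 Readout is fluorescence intensity following electrophoretic mobility-shift separation, 1 h after dosing of isolated PDE10A protein. Hits meeting a preset threshold at 25 uM went to concentration series (max 50 uM), analysed relative to DMSO.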

[9] = target: human Phosphoinositide 3-kinase alpha (PI3Ka), PIK3CA (gene 5290) (UniProt P42336); test: NVS_ENZ_hPI3Ka: NovaScreen (NVS) Enzymatic Assay for human Phosphoinositide 3-kinase alpha (PI3Ka) (AID 2283196)
human Phosphoinositide 3-kinase alpha (PI3Ka), PIK3CA (gene 5290), sequence (P42336 whole entry, looked up): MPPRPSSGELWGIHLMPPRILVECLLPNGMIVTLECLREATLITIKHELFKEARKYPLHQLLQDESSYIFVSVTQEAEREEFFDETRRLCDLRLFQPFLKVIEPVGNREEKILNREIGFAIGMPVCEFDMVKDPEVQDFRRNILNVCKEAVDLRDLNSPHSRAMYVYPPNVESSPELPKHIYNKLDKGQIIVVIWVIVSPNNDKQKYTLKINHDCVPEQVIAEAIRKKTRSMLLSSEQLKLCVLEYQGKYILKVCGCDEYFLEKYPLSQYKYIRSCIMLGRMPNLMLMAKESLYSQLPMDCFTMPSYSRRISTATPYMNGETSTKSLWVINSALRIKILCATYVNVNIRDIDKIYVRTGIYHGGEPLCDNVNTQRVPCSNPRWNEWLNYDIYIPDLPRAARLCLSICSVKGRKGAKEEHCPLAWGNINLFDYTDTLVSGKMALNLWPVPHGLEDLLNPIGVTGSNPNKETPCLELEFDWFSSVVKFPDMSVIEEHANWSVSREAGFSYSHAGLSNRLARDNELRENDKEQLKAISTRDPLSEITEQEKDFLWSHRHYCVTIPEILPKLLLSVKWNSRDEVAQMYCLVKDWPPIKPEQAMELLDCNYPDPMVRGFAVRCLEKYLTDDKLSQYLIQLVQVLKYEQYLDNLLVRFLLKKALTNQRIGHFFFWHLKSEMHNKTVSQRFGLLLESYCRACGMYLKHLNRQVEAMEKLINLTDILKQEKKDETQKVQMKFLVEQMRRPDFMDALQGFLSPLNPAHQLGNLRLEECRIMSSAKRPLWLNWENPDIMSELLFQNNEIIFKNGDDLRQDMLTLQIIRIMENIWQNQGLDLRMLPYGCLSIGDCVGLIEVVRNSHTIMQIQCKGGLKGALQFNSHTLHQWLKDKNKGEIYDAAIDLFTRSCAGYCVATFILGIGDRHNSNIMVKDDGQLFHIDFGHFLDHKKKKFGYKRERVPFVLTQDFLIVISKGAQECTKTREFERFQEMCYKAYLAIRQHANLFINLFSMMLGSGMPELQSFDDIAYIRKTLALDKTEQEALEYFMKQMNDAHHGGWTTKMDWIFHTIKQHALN
How it was run: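 Enzyme activity as fluorescence after mobility-shift separation of substrate and product, 1 h reaction, recombinant human PI3Kα; concentration-response to 50 uM max for chemicals passing a 25 uM duplicate screen.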

[10] = target: human CYP2C9, CYP2C9 (gene 1559) (UniProt P11712); test: NVS_ADME_hCYP2C9: NovaScreen (NVS) CYP450-related Enzyme Activity (ADME) Assay for human CYP2C9 (AID 2283108)
How it was run: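 Cell-free assay of recombinant human CYP2C9 produced in Sf9 cells, with enzyme activity read by fluorescence intensity 0.75 h after compound addition. Loss of signal versus an acetonitrile negative control indicates inhibition. Primary screen used 10 uM in duplicate; actives were retested in concentration series.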

[11] = target: Cytochrome P450 2C19 (Homo sapiens) (UniProt P33261); test: NVS_ADME_hCYP2C19: NovaScreen (NVS) CYP450-related Enzyme Activity (ADME) Assay for human CYP2C19 (AID 2283113);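 further: potency for inhibition seen as loss of fluorescent signal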
How it was run: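 Recombinant insect-cell-expressed enzyme, fluorescent substrate, 1 h after chemical addition, fluorescence intensity. Baseline = acetonitrile vehicle; activity scored as signal loss. Primary HTS single concentration 10 uM, duplicate; actives retested in concentration series.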

[12] = target: human CYP2D6, CYP2D6 (gene 1565) (UniProt P10635); test: NVS_ADME_hCYP2D6: NovaScreen (NVS) CYP450-related Enzyme Activity (ADME) Assay for human CYP2D6 (AID 2283107)
How it was run: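 Fluorescence intensity read 1 h post-dosing; insect-cell-expressed recombinant protein with fluorogenic substrate, no cells. Activity is scored as signal loss relative to acetonitrile baseline, first at a single 10 uM concentration in duplicate, then as concentration series for confirmed actives.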

[13] = target: human Adenosine A2a Receptor (AdoRA2a), ADORA2A (gene 135) (UniProt P29274); test: NVS_GPCR_hAdoRA2a: NovaScreen (NVS) G Protein-Coupled Receptor Assay for human Adenosine A2a Receptor (AdoRA2a) (AID 2283256)
human Adenosine A2a Receptor (AdoRA2a), ADORA2A (gene 135), sequence (P29274 whole entry, looked up): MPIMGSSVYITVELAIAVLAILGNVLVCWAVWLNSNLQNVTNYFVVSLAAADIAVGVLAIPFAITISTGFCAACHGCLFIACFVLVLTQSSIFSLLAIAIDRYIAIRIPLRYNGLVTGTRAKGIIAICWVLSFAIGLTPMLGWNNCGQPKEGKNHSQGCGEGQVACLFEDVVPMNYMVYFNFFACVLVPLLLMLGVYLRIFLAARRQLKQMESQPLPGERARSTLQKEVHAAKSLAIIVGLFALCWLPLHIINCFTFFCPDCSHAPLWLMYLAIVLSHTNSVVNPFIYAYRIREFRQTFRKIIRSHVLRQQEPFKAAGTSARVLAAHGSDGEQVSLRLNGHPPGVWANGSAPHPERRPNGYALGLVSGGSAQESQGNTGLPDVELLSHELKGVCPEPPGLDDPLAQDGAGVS
How it was run: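 Compounds screened in duplicate at 25 uM, with actives followed up in concentration series, for displacement of a radioligand from HEK293-derived receptor protein. Bound counts read by filter scintillation at 1.5 hours, DMSO as baseline.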

[14] = target: D(1A) dopamine receptor (Homo sapiens) (UniProt P21728); test: NVS_GPCR_hDRD1: NovaScreen (NVS) G Protein-Coupled Receptor Assay for human Dopamine Receptor D1 (DRD1) (AID 2283269)
How it was run: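 Cell-free competition with radioligand, filter-trapped and scintillation-counted 1 h post-dose, using HEK293-derived human D1 preparation. Duplicate single-point testing at 25 uM first, then concentration series for actives; DMSO served as baseline, loss-of-signal scored.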

[15] = target: Muscarinic acetylcholine receptor M2 (Homo sapiens) (UniProt P08172); test: NVS_GPCR_hM2: NovaScreen (NVS) G Protein-Coupled Receptor Assay for human Muscarinic, M2 Receptor (AID 2283273)
How it was run: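 Radioligand competition binding, cell-free, receptor from CHO; 1 h incubation; scintillation detection. Primary testing at 25 uM in duplicate.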

[16] = target: human Adenosine A1 Receptor (AdoRA1), ADORA1 (gene 134) (UniProt P30542); test: NVS_GPCR_hAdoRA1: NovaScreen (NVS) G Protein-Coupled Receptor Assay for human Adenosine A1 Receptor (AdoRA1) (AID 2283254)
human Adenosine A1 Receptor (AdoRA1), ADORA1 (gene 134), sequence (P30542 whole entry, looked up): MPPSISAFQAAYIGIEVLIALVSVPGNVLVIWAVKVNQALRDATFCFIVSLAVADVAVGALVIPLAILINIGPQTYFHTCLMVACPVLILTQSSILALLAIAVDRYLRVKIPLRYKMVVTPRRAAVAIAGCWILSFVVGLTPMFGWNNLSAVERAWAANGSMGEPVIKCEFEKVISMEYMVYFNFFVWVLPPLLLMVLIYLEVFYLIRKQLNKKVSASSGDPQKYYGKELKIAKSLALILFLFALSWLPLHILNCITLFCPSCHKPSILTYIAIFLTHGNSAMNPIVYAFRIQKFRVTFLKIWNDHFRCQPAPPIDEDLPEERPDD
How it was run: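 Radioligand competition binding on human cortical membranes, 1 h after compound addition; bound radioactivity read by filtration and scintillation counting. Loss of signal versus DMSO baseline scored as displacement; primary screen duplicate at 25 uM, actives retested in concentration series.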

[17] = target: human Neurokinin, NK2 Receptor, TACR2 (gene 6865) (UniProt P21452); test: NVS_GPCR_hNK2: NovaScreen (NVS) G Protein-Coupled Receptor Assay for human Neurokinin, NK2 Receptor (AID 2283278);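 further: actives reduce bound radioligand signal relative to DMSO baseline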
How it was run: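 Cell-free radioligand binding using receptor protein extracted from CHO cells; readings taken 4 hours after chemical dosing by filter-based scintillation counting. Primary screen ran single concentration (25 uM) in duplicate; actives followed up in concentration series, loss-of-signal versus DMSO baseline.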

[18] = target: human Vascular Endothelial Growth Factor Receptor 1 (VEGFR1), FLT1 (gene 2321) (UniProt P17948); test: NVS_ENZ_hVEGFR1: NovaScreen (NVS) Enzymatic Assay for human Vascular Endothelial Growth Factor Receptor 1 (VEGFR1) (AID 2283226)
How it was run: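 Kinase activity of recombinant human VEGFR1 was read by fluorescence after electrophoretic separation of product from substrate, 1 h post-dosing; initial duplicate single-point testing at 25 uM, followed by concentration-series follow-up, with DMSO as baseline.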

SMILES: O=C1CCC(=O)N1Cl
- AC50 [1]: 16.5 µM (active)

SMILES: S=C(NC1CCCCC1)NC1CCCCC1
- outcome [2]: inactive
- AC50 [3]: 6.33 µM (active)

SMILES: c1ccc2c(c1)ccc1cc3c(ccc4ccccc43)cc12
- AC50 [4]: 5.15 µM (active)
- AC50 [5]: 13 µM (active)
- AC50 [3]: 4.46 µM (active)
- AC50 [6]: 22.5 µM (active)

SMILES: CC1(C)S[C@@H]2[C@H](NC(=O)COc3ccccc3)C(=O)N2[C@H]1C(=O)O
- outcome [5]: inactive

SMILES: c1ccc2c(c1)ccc1ncccc12
- AC50 [7]: 20.2 µM (active)

SMILES: Cc1ccc(N)c([N+](=O)[O-])c1
- AC50 [2]: 43.4 µM (active)
- AC50 [8]: 25 µM (active)
- outcome [9]: inactive

SMILES: CC(C)(c1cc(Br)c(OCCO)c(Br)c1)c1cc(Br)c(OCCO)c(Br)c1
- AC50 [10]: 0.879 µM (active)
- AC50 [11]: 1.8 µM (active)
- outcome [2]: inactive
- AC50 [8]: 20.2 µM (active)
- AC50 [9]: 2.62 µM (active)

SMILES: C=CCOCC(O)CCl (stereo not drawn)
- outcome [4]: inactive
- outcome [5]: inactive

SMILES: COCCOCCOCCOCCOC
- outcome [2]: inactive
- outcome [9]: inactive

SMILES: CCC(C)C=O (stereo not drawn)
- AC50 [3]: 8.8 µM (active)
- AC50 [8]: 16.2 µM (active)

SMILES: N#[N+]c1ccc2c(S(=O)(=O)[O-])cccc2c1O
- AC50 [12]: 3.97 µM (active)
- AC50 [4]: 9.03 µM (active)
- AC50 [1]: 14.9 µM (active)
- outcome [2]: inactive
- outcome [9]: inactive
- AC50 [6]: 5.62 µM (active)

SMILES: C=C(C)C(=O)OCC(C)C
- outcome [8]: inactive

SMILES: OCCCS
- outcome [8]: inactive

SMILES: Nc1cccc(C(F)(F)F)c1
- outcome [8]: inactive

SMILES: NC(=O)NNC(N)=O
- outcome [8]: inactive

SMILES: CC(C)(C)c1n[nH]c(=O)n(N)c1=O
- outcome [8]: inactive

SMILES: O=c1c2ccccc2oc2ccccc12
- outcome [13]: inactive

SMILES: c1ccc(-c2ccccn2)nc1
- outcome [6]: inactive

SMILES: CCCCCCCCCCc1ccccc1
- outcome [8]: inactive

SMILES: C1=CCCC1
- outcome [13]: inactive
- outcome [14]: inactive

SMILES: O=CN1CCCCC1
- outcome [8]: inactive

SMILES: C=CC(=O)OCC(Br)CBr (stereo not drawn)
- outcome [14]: inactive

SMILES: CCCC(C)CCC(C)=O (stereo not drawn)
- outcome [14]: inactive

SMILES: COCc1c(C(C)C)nc(C(C)C)c(/C=C/[C@@H](O)C[C@@H](O)CC(=O)O)c1-c1ccc(F)cc1
- outcome [13]: inactive

SMILES: CCOC(=O)[C@H](C)O
- outcome [8]: inactive

SMILES: CCO[Si](CCCN=C=O)(OCC)OCC
- outcome [6]: inactive

SMILES: CC(C)c1ccc(C=O)cc1
- outcome [13]: inactive
- outcome [15]: inactive

SMILES: O=C(Nc1ccccc1SSc1ccccc1NC(=O)c1ccccc1)c1ccccc1
- AC50 [16]: 25 µM (active)

SMILES: O=C(Cl)c1cc(C(=O)Cl)cc(C(=O)Cl)c1
- AC50 [17]: 15 µM (active)

SMILES: Cc1ccc(C2OC[C@@H]3OC(c4ccc(C)cc4)O[C@H]([C@H](O)CO)[C@@H]3O2)cc1 (stereo partly drawn)
- outcome [8]: inactive

SMILES: CCOc1nc(F)cc2nc(S(=O)(=O)Nc3c(Cl)cccc3C(=O)OC)nn12
- AC50 [14]: 25 µM (active)

SMILES: C=C(C)CCO
- AC50 [8]: 38.2 µM (active)

SMILES: Cn1c(=O)[nH]c2ncn(C)c2c1=O
- outcome [8]: inactive
- AC50 [16]: 25 µM (active)

SMILES: O=C1CCCC(=O)O1
- outcome [8]: inactive

SMILES: CCCOC(=O)CCCCC(=O)OCCC
- AC50 [9]: 2 µM (active)
- AC50 [18]: 42.3 µM (active)

SMILES: CC1OC1C1CCC2(C)OC2C1 (stereo not drawn)
- outcome [8]: inactive
